Bioassay records from PubChem.
Only a sample is shown.
aSyn UTR act = Activators via SNCA 5'UTR binding, MLPCN | alpha-synuclein 5'UTR reporter, activators screen | activity score, % (tested at 7.5 µM), hits read low | hit rate 7.1% among 300,000 | AID 1814; in the data active = activity score below about -60%
Each line names hits and unclear results; the compound was inactive in the other large screens.

O=C(NCCc1ccccc1)C(=O)NC1CCCCC1	aSyn UTR act -105
S=C(c1ccc(-c2ccc(Cl)cc2)o1)N1CCCCC1	aSyn UTR act -150
Cn1ccnc1CN1CCCCC1C(=O)Nc1ccc(Oc2cccnc2)cc1 (stereo not drawn)	aSyn UTR act -77
O=C(Nc1ccccc1)c1ccc(NC(=O)C2CC2)cc1	aSyn UTR act -105.3
COC(=O)c1ccc2nc(-c3ccc4c(c3)OCO4)cn2c1	none
CC(=O)Nc1ccc(/C=C/c2nc3ccccc3o2)cc1	aSyn UTR act -128
NC(=O)c1oc2ccccc2c1NC(=O)c1ccc([N+](=O)[O-])o1	none
Cc1cccc(/C(N)=N/OC(=O)C23CC4CC(CC(C4)C2)C3)c1	aSyn UTR act -114
O=C(CO/N=C/c1ccccc1O)N1CCc2ccccc21	aSyn UTR act -67
O=C(c1cc2cc(Br)ccc2o1)N1CCCCC1	aSyn UTR act -146.3
O=C(Nc1ccc(N2CCCC2=O)cc1)c1cccc(F)c1	aSyn UTR act -97.9
Cc1cc(C)n2cc(-c3ccc(Cl)cc3)c(C(=O)O)c2n1	aSyn UTR act -98.6
CCOC(=O)C(CC)/C(C)=N\NC(=O)c1ccccc1O (stereo not drawn)	none
FC(F)Sc1ccc(NC(=S)NC2CCCC2)cc1	aSyn UTR act -104.5
COC(=O)c1ccc(/C=N/NC(=O)c2cccc(F)c2)cc1	aSyn UTR act -134
CC(C)N1C(=O)S/C(=C\c2ccc(-c3ccc(Cl)c(C(=O)O)c3)o2)C1=O	aSyn UTR act -127.7
Clc1nc(-c2ccccc2)ncc1Oc1ccccc1	aSyn UTR act -64
O=C(Nc1nnc(C2CC2)s1)C1Cc2ccccc2CN1S(=O)(=O)c1ccccc1F (stereo not drawn)	aSyn UTR act -178
CCc1c(C)sc(NC(=S)Nc2nc(C)cc(C)n2)c1C(=O)OC	aSyn UTR act -98
Cc1ccc(OCC(=O)N2CCc3ccccc32)cc1	aSyn UTR act -121
CCSc1nnc(NC(=O)c2cc(C)oc2C)s1	aSyn UTR act -161
CCSc1nc2c(cnn2-c2ccccc2)c(=O)n1N	aSyn UTR act -105.4
Cc1cnnc2ccc3c(no[n+]3[O-])c12	aSyn UTR act -92.6
CC(C)(C)c1csc(NC(=O)c2ccccc2O)n1	aSyn UTR act -141
O=C(NC(=S)Nc1ccc2[nH]ncc2c1)c1ccccc1	aSyn UTR act -115.0
Cc1cc(C(=O)N/N=C/c2c[nH]c3ccccc23)c(C)o1	aSyn UTR act -81.0
O=S(=O)(c1ccccc1F)N1CCN(c2nc3ccccc3s2)CC1	aSyn UTR act -116
Cc1ccc2c(COC(=O)c3ccccc3Cl)cc(=O)oc2c1	aSyn UTR act -136
CCC(c1nnc(SCc2nc3ccccc3s2)n1Cc1ccccc1)N(C)C (stereo not drawn)	aSyn UTR act -100.5
CCCc1nc(-c2ccc(-c3ccc(F)cc3)cc2)no1	aSyn UTR act -145
CCOC(=O)c1cnn(-c2ncnc3c2oc2ccccc23)c1N	aSyn UTR act -98.4
CCOC(=O)c1sc(=NC(=O)c2cccc(Br)c2)n(C)c1C	aSyn UTR act -188
Cn1cc(Cl)c(-c2nc3ccccc3[nH]2)n1	aSyn UTR act -149.4
COc1ccccc1/C=C/C(=O)NC(=S)Nc1ccccn1	aSyn UTR act -126
Cc1cccc(NC(=O)c2cc(-c3cc(C)c(C)cc3O)n[nH]2)c1	aSyn UTR act -234
CC(=O)Nc1ccc2nc(-c3ccco3)[nH]c2c1	aSyn UTR act -73
CCCc1cc(=O)oc2cc(OCC(=O)Nc3ccccn3)ccc12	aSyn UTR act -91.7
Nc1ccc(C(=O)N/N=C2\CCCc3c2[nH]c2ccccc32)cc1	aSyn UTR act -73.5
Clc1ccsc1-c1ccnc(-n2cccc2)n1	aSyn UTR act -62.2
O=C1c2ccccc2NC(c2ccc(O)cc2)N1/N=C/c1ccc(O)cc1 (stereo not drawn)	aSyn UTR act -122.2
O=c1c(-c2cc3ccccc3o2)[n+]([O-])c2ccccc2n1OCc1ccccn1	aSyn UTR act -174
CCc1c(C)sc(NC(=O)c2ccco2)c1C#N	aSyn UTR act -104
Cc1cc(C)c(C#N)c(SCc2nnc(-c3ccccc3)o2)n1	none
CSc1ccccc1NC(=O)c1cc(-c2cccs2)on1	aSyn UTR act -235
COc1cc(OC)cc(C(=O)O/N=C(\N)c2cccc(C)c2)c1	aSyn UTR act -81
COc1ccc2c(c1)[nH]c1c(=O)n(/N=C/C3C(C)C=C(C)CC3C)c(=O)[nH]c12 (stereo not drawn)	none
COCOc1ccc(-c2cc(=O)c3c(OCOC)cc(OCOC)cc3o2)cc1	aSyn UTR act -125
Cc1ccc(NC(=O)COC(=O)c2cccc3c2C(=O)c2ccccc2C3=O)c(C)c1	none
O=C(Nc1ccc(NC(=O)c2ccc([N+](=O)[O-])o2)cc1Cl)c1ccco1	aSyn UTR act -173
O=C1C(c2ccccc2)=[N+]([O-])c2ccccc21	aSyn UTR act -94
